This note sets out measurements from PubChem BioAssay AID624291 (National Center for Advancing Translational Sciences (NCATS), 2012).

SMILES strings stand for the structures. The campaign covered roughly 350,000 compounds. About 220 (0.063%) were called active. A call without a number means that no potency is given here. Roughly 4% stayed inconclusive and do not appear here. The sample holds actives, similar compounds and a random draw of the others, so the mix is not that of the screen. Calls follow the shape of the dose curve; as a rule, active = well fitted activation curve with a large enough effect; inconclusive = small, poorly fitted or top-dose-only effect; inactive = no such curve, though single readings can be large or run the other way.
Potency is read from the fitted curve at half-maximal effect.

This experiment can be described thus: qHTS for Activators of Integrin-Mediated Alleviation for Muscular Dystrophy. Also: nearly all actives have a fitted effect of over 60% in size. The conditions noted are these: alpha7betagal myoblasts, beta-gal FDG fluorescence, 48 h; series mostly up to 38.3 µM. In outline:
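Alpha7betagal+/- myoblasts (passage 13) were plated 16-24 hr, then exposed to compounds (1:260 dilution of DMSO stock) for 48 hours at 37C. After MPER lysis, β-galactosidase reporter activity was read as FDG fluorescence (ex 480/em 540) after 30 minutes.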
(Quantitative high-throughput screening tests each substance at several concentrations.)
As for `Cc1ccc([C@H]2N[C@]3(CCCN(CC4CCCCC4)C3=O)[C@H]3C(=O)N(Cc4ccccc4)C(=O)[C@@H]23)cc1`, the Potency result is “inactive”. With `CC(C)NC(=O)Nc1ccc2c(c1)C(=O)N([C@H](C)CO)C[C@H](C)[C@@H](CN(C)Cc1ccc(C(F)(F)F)cc1)OCCCC[C@@H](C)O2` the entry was “inactive”; with `CCCCCCN1C[C@H](O)[C@@H](n2cc(C3CC3)nn2)C[C@@H]1c1ccc(Cl)cc1`, “inactive”. With `CCN(CC)CCN(C(=O)c1ccc2c(c1)CCCC2)c1nc2c(OC)cccc2s1` the entry was “inactive”. For `N#CCCN(C(=O)Nc1ccc(Cl)c(Cl)c1)C1CCCCC1`, the Potency result was “inactive”. As for `COCOCCn1cc(CN2CCS(=O)(=O)N(Cc3ccc(-c4ccccc4)cc3)C(CC(C)C)C2=O)nn1` (configuration not stated), the Potency entry is “inactive”. Turning to `COc1ccc(S(=O)(=O)N2CCN(CC(=O)N3CCNC3=O)CC2)cc1OC`, the Potency result is “inactive”.

Consider `COc1ccc(-c2c(C#N)cnc(C)c2C)c(O)c1OC`, for which the Potency result was “inactive”. With `C[C@@H]1CN([C@@H](C)CO)C(=O)CCCn2nncc2CO[C@H]1CN(C)Cc1ccc(C(F)(F)F)cc1` the entry was “inactive”. Consider `C[C@H](CO)N1C[C@H](C)[C@H](CN(C)C(=O)c2ccncc2)OCc2ccccc2-c2c(n(C)c3ccccc23)C1=O`, for which the Potency entry was “inactive”. As to `O=S(=O)(c1cccc(C(F)(F)F)c1)N1c2ccccc2-n2cccc2C1c1cccnc1` (configuration not stated), the Potency entry was “inactive”. Regarding `Cc1ccc(S(=O)(=O)N2C[C@H]3n4c(=O)ccc(=O)n4C[C@H](OC(=O)NC4CCCC4)[C@@]3(O)C2)cc1`, the Potency entry was “inactive”. Consider `CC(=O)Nc1ccc2nc(NC(=O)CS(=O)(=O)c3ccc(F)cc3)sc2c1`, for which the Potency result was “inactive”. Turning to `C[C@@H]1CN([C@H](C)CO)C(=O)CCCn2nncc2CO[C@@H]1CN(C)S(=O)(=O)c1cccc(C#N)c1`, the Potency entry was “inactive”. `O=C(C[C@H]1C[C@@H]2c3cc(NC(=O)C4CCC4)ccc3O[C@@H]2[C@H](CO)O1)NC1CCCCC1`: the Potency entry was “inactive”. In the case of `Cc1ccc(CN(C)C[C@@H]2OCc3cnnn3CCCC(=O)N([C@@H](C)CO)C[C@H]2C)cc1`, the Potency entry is “inactive”. For the compound `CSc1ncccc1C(=O)N1CCCC(Nc2ccc(F)c(F)c2)C1` (configuration not stated), the Potency entry is “inactive”. In the case of `CCCCCCNC(=O)O[C@H]1CN(C(=O)OC(C)C)N(C(=O)OC(C)C)[C@@H]2CN(S(=O)(=O)c3ccc(C)cc3)C[C@]12O`, the Potency entry is “inactive”. With `CCc1nnc(NC(=O)c2ccco2)s1` the entry was “inactive”. As for `C[C@@H]1CN([C@@H](C)CO)C(=O)CCCn2nncc2CO[C@H]1CN(C)C(=O)Nc1ccc(C(F)(F)F)cc1`, the Potency result was “inactive”.

As for `CC1(c2cccc(N)c2)OCCO1`, the Potency result was “inactive”. On to `O=C1[C@H]2[C@@H](c3ccc(C(F)(F)F)cc3)N[C@]3(CCCN(Cc4ccc(Cl)cc4)C3=O)[C@H]2C(=O)N1Cc1ccccc1`, for which the Potency entry is “inactive”. In the case of `Cc1onc(-c2ccccc2)c1-c1nnc(COC(=O)c2ccc(N(C)C)cc2)o1`, the Potency entry was “inactive”.

Regarding `CC(C)(C)NC(=O)C(=O)NN=C1CCCCCCC1`, the Potency entry was “inactive”.

As for `CCOC(=O)C1CCN(C(=O)c2ccc3c(=O)n4nc(Nc5ccccc5CC)sc4nc3c2)CC1`, the Potency result is “inactive”. Regarding `O=C(NCc1nnnn1-c1ccc(Cl)cc1)c1ccc([N+](=O)[O-])o1`, the Potency result is “inactive”. `C[C@H]1CN([C@@H](C)CO)S(=O)(=O)c2ccc(-c3cccc(F)c3)cc2O[C@@H]1CN(C)C`: the Potency result is “inactive”. The result for `Cc1ccc(NC(=O)c2ccco2)cc1` reads “inactive”; that for `CCOC(=O)c1c(C)[nH]c(C)c1C(=O)COC(=O)/C=C/c1cccc([N+](=O)[O-])c1`, “inactive”. For the compound `CCc1ccccc1NC(=O)CN1CCN(C(=O)c2cc(C3CC3)nn2-c2ccccc2)CC1`, the Potency result was “inactive”. As for `COc1cccc(OCC(=O)NCCS(=O)(=O)N2CCN(c3ccccc3)CC2)c1`, the Potency entry is “inactive”. Consider `COc1cccc(NC(=O)N(C)C[C@@H]2Oc3ncc(Br)cc3C(=O)N([C@@H](C)CO)C[C@H]2C)c1`, for which the Potency result was “inactive”. Consider `COc1cccc(N2C(=O)CC(N3CCc4ccccc4C3)C2=O)c1` (configuration not stated), for which the Potency is 10 µM (active). With `C[C@@H]1CN([C@@H](C)CO)C(=O)CCCn2cc(nn2)CO[C@H]1CN(C)S(=O)(=O)c1ccc(-n2cccn2)cc1`, the Potency result was “inactive”. In the case of `c1ccc(Cn2nnc3c(NCC4CC4)ncnc32)cc1`, the Potency entry is “inactive”. Turning to `CCOc1cc(/C=N/NC(=O)c2ccncc2)cc(Br)c1O`, the Potency result was “inactive”. Consider `CN1CCN(c2ccncc2S(=O)(=O)N2CCCC2)CC1`, for which the Potency result was “inactive”.

Regarding `CCCCN(C(C)=O)c1ccc2c(c1)C1CC2CCN1Cc1ccccc1` (configuration not stated), the Potency entry was “inactive”. As for `COc1ccc(Cn2c(=O)oc3ccccc32)cc1`, the Potency result was “inactive”. The result for `O=C(c1ccc(N2CCCC2=O)cc1)N1CCN(c2ccc(C(F)(F)F)cc2[N+](=O)[O-])CC1` reads “inactive”.

Regarding `Nc1cc(=O)c2[nH]cnc2[nH]1`, the Potency entry is “inactive”.

In the case of `C=CCn1nc(C(=O)OCC)cc1-c1sc(NC(=O)c2ccccc2)nc1C`, the Potency result is “inactive”. Turning to `COc1cccc(N2C(=O)CC(N3CCN(S(=O)(=O)c4ccccc4)CC3)C2=O)c1` (configuration not stated), the Potency entry was “inactive”. Regarding `COc1cccc(N2CCN(C3CC(=O)N(c4ccc(Cl)cc4)C3=O)CC2)c1` (configuration not stated), the Potency result is “inactive”. As to `O=C(CCc1ccc(O)cc1)NN=Cc1cc(Br)ccc1O`, the Potency result was “inactive”. Consider `CC(=NNC(N)=O)C1CC2CCC1CC2` (configuration not stated), for which the Potency result was “inactive”. Consider `CN(c1ccccc1)S(=O)(=O)c1ccc(C(=O)NCc2cccnc2)cc1`, for which the Potency entry is “inactive”. As for `c1ccc2c(c1)nnn2-c1ccncc1`, the Potency entry was “inactive”. With `COc1ccc(CCNC(=O)CN(c2ccccc2)S(=O)(=O)c2ccccc2)cc1` the entry was “inactive”; with `CNC(=O)C[C@H]1C(=O)N(c2ccc(OC)cc2)C[C@@H]1Cc1ccccc1`, “inactive”. Regarding `COc1ccc(OC)c(NC(=O)C2CCCN2S(=O)(=O)c2ccc3c(c2)CC(C)N3C(C)=O)c1` (configuration not stated), the Potency result was “inactive”.

On to `O=S1(=O)CCN(C2CCCCCCCCCCC2)CC1`, for which the Potency result was “inactive”. The result for `COc1ccc(NC(=O)N(C)C[C@H]2Oc3ncc(C#C[C@@H](C)O)cc3C(=O)N([C@H](C)CO)C[C@H]2C)cc1` reads “inactive”; that for `N#Cc1ccc(OCC(=O)Nc2nc(-c3ccccn3)cs2)cc1`, “inactive”; that for `OCC1OC(n2cnc3c(N4CCCC4)ncnc32)C(O)C1O` (configuration not stated), “inactive”. Take `Cc1ccc(S(=O)(=O)N2C[C@@H](C)[C@]3(C2)[C@H](O)[C@H](OC(=O)NCc2ccccc2)C[C@H]2C(=O)N(c4ccccc4)C(=O)[C@H]23)cc1`: the Potency entry is “inactive”. `C[C@H](O)[C@@H]1C(=O)N2CCc3c([nH]c4ccccc34)[C@@H]2C[C@@H]1N(C)C(=O)Nc1ccc(F)cc1`: the Potency result is “inactive”.
